Data from the supplement of paper PMC13380429.

System: Vero E6 infected with SARS-CoV-2
Assay: inhibition of SARS-CoV-2 cytopathic effect; higher = more antiviral protection, active = above 15
Conditions: 48 h

Measured: inhibition of SARS-CoV-2 cytopathic effect

O=C(O)c1ccccc1 [benzoic-acid]
inactive: 1 nM 0.45% | 8.33 nM -0.31% | 100 nM -1.57% | 833.33 nM -0.13% | 10000 nM -0.09%

C[C@H](Nc1cc(NS(=O)(=O)N2CCC2)nc(SCc2cccc(F)c2F)n1)[C@@H](O)CO
inactive: 1 nM 3.09% | 8.33 nM 1.5% | 100 nM 0.2% | 833.33 nM 0.91% | 10000 nM 2.14%

CCCN(CCC)[C@H]1CCc2ccc(O)cc2C1 [7-hydroxy-DPAT]
inactive: 1 nM 0.73% | 8.33 nM 2.39% | 100 nM 0.54% | 833.33 nM -0.29% | 10000 nM 0.48%

CCC[C@@H]1C[C@@H](C(=O)N[C@@H]([C@H]2O[C@H](SC)[C@H](OP(=O)(O)O)[C@@H](O)[C@H]2O)[C@H](C)Cl)N(C)C1 [Clindamycin phosphate]
inactive: 1 nM 2.18% | 8.33 nM -1.74% | 100 nM 2.16% | 833.33 nM 1.59% | 10000 nM 0.27%

Cc1cc2nc3c(=O)[nH]c(=O)nc-3n(C)c2cc1C=O
inactive: 1 nM 0.98% | 8.33 nM -1.25% | 100 nM -1.28% | 833.33 nM 2.07% | 10000 nM 1.18%

O=C(Nc1cc(C(F)(F)F)ccc1O)Nc1cc(C(F)(F)F)ccc1O
inactive: 1 nM -2.23% | 8.33 nM 2.44% | 100 nM 6.17% | 833.33 nM -1.82% | 10000 nM -0.23%

CCOc1nc2cccc(C(=O)OC(C)OC(=O)OC3CCCCC3)c2n1Cc1ccc(-c2ccccc2-c2nn[nH]n2)cc1 (stereo not given) [candesartan-cilexetil]
inactive: 1 nM -0.98% | 8.33 nM -0.29% | 100 nM -1.43% | 833.33 nM -3.03% | 10000 nM -2.32%

C#Cc1cccc(Nc2ncnc3cc4c(cc23)OCCOCCOCCO4)c1 [icotinib]
inactive: 1 nM 1.1% | 8.33 nM 0.11% | 100 nM -1.65% | 833.33 nM -2.37% | 10000 nM -5.92%

O=NN(CCCl)C(=O)NC1CCCCC1 [lomustine]
inactive: 1 nM -1.8% | 8.33 nM 1.26% | 100 nM 1.76% | 833.33 nM 2.26% | 10000 nM -0.14%

N[C@@H](Cn1oc(=O)[nH]c1=O)C(=O)O [L-quisqualic-acid]
inactive: 1 nM -3.6% | 8.33 nM 3.03% | 100 nM 2.21% | 833.33 nM -1.93% | 10000 nM 0.17%

O=C(O)C[CH2][Ge](=[O])[O][Ge](=[O])[CH2]CC(=O)O [propagermanium]
inactive: 1 nM -0.42% | 8.33 nM 1.44% | 100 nM 3.85% | 833.33 nM -0.73% | 10000 nM -2.33%

Oc1c(I)cc(I)c(O)c1I [riodoxol]
inactive: 1 nM 0% | 8.33 nM 0.37% | 100 nM -0.65% | 833.33 nM -2.42% | 10000 nM -0.9%

CC1Oc2cc(cnc2N)-c2c(nn(C)c2C#N)CN(C)C(=O)c2ccc(F)cc21 (stereo not given)
inactive: 1 nM -0.41% | 8.33 nM 1.22% | 100 nM 0.495% | 833.33 nM -2.23% | 10000 nM 0.255%

O=C(c1ccc(OCCCc2c[nH]cn2)cc1)C1CC1 [ciproxifan]
inactive: 1 nM -1.13% | 8.33 nM -1.91% | 100 nM -1.12% | 833.33 nM 9.43% | 10000 nM 10.2%

COc1cc(C(=O)N2CCC(N3CCN(C)CC3)CC2)ccc1Nc1ncc2c(n1)N(C)c1ccccc1C(=O)N2C
inactive: 1 nM 0.64% | 8.33 nM -0.23% | 100 nM 2.57% | 833.33 nM 1.89% | 10000 nM -6.43%

CC1(C)CCC(C)(C)c2cc(C3(c4ccc(C(=O)O)cc4)OCCO3)ccc21
inactive: 1 nM -2.44% | 8.33 nM -2.21% | 100 nM 1% | 833.33 nM -0.7% | 10000 nM -1.37%

c1ccc(N2CCN(Cc3nc4ccccc4[nH]3)CC2)nc1
inactive: 1 nM 3.44% | 8.33 nM 2.21% | 100 nM -0.12% | 833.33 nM 0.36% | 10000 nM -0.76%

NC(=O)C[S+]([O-])C(c1ccccc1)c1ccccc1 (stereo not given)
inactive: 1 nM -2.5% | 8.33 nM -3.65% | 100 nM -0.185% | 833.33 nM -1.01% | 10000 nM -3.77%

CCOC(=O)C1=C(C)NC(C)=C(C(=O)OC)[C@@H]1c1cccc([N+](=O)[O-])c1 (racemic) [nitrendipine]
inactive: 1 nM 1.59% | 8.33 nM 0.33% | 100 nM -3.74% | 833.33 nM -0.45% | 10000 nM 4.26%

CNC(=O)CN(CCN(CCN(CC(=O)[O-])CC(=O)NC)CC(=O)[O-])CC(=O)[O-].[Gd+3] [gadodiamide]
inactive: 1 nM -0.88% | 8.33 nM -0.45% | 100 nM -3.37% | 833.33 nM -0.21% | 10000 nM 1.36%

CC1=NN=C(c2ccc(N)cc2)c2cc3c(cc2C1)OCO3
inactive: 1 nM -2.65% | 8.33 nM -5.13% | 100 nM -1.01% | 833.33 nM 2.88% | 10000 nM 0.44%

O=C1C2CCN(CC2)C1(CO)CO
inactive: 1 nM -0.42% | 8.33 nM 1.99% | 100 nM 3.09% | 833.33 nM 2.96% | 10000 nM 5.06%

COC(=O)C1=C(C)NC(C)=C(C(=O)OCC(C)C)C1c1ccccc1[N+](=O)[O-] (stereo not given) [nisoldipine]
inactive: 1 nM -1.53% | 8.33 nM 0.72% | 100 nM -2.24% | 833.33 nM -0.83% | 10000 nM 1.64%

C[C@H](N)C(=O)O [L-alanine]
inactive: 1 nM 1.06% | 8.33 nM -0.48% | 100 nM 0.43% | 833.33 nM -0.48% | 10000 nM -4.52%

CCOc1ccc(NC(=S)N2CCC(C(O)(c3ccccc3)c3ccccc3)CC2)cc1
inactive: 1 nM -2.59% | 8.33 nM -1.73% | 100 nM -2.48% | 833.33 nM -3.52% | 10000 nM -4.05%

CC(C)(C(=O)O)c1ccc(C(=O)CCCN2CCC(OC(c3ccccc3)c3ccccc3)CC2)cc1 [carebastine]
inactive: 1 nM -2.83% | 8.33 nM -1.16% | 100 nM -0.91% | 833.33 nM -2.56% | 10000 nM -0.56%

COc1cc(N2CCC(N3CCN(C)CC3)CC2)ccc1Nc1ncc(Cl)c(Nc2ccccc2P(C)(C)=O)n1 [brigatinib]
inactive: 1 nM 0.45% | 8.33 nM -1.85% | 100 nM -2.21% | 833.33 nM -0.42% | 10000 nM -5.17%

Cc1cc(OCCCS(C)(=O)=O)cc(C)c1-c1cccc(COc2ccc3c(c2)OC[C@H]3CC(=O)O)c1
inactive: 1 nM -1.83% | 8.33 nM 0.64% | 100 nM -0.31% | 833.33 nM 3.74% | 10000 nM 2.41%

CCCC(=O)Nc1cccc(NC(=O)c2ccccc2Br)c1
inactive: 1 nM 1.03% | 8.33 nM 1.45% | 100 nM 0.94% | 833.33 nM -1.59% | 10000 nM -0.66%

CC(C)C[C@H](NC(=O)[C@H](CCc1ccccc1)NC(=O)CN1CCOCC1)C(=O)N[C@@H](Cc1ccccc1)C(=O)N[C@@H](CC(C)C)C(=O)[C@@]1(C)CO1 [carfilzomib]
inactive: 1 nM -1.68% | 8.33 nM -2.43% | 100 nM 11.4% | 10000 nM 10.2%
active: 833.33 nM 34.9%

Cc1onc(-c2ccccc2)c1C(=O)N[C@@H]1C(=O)N2[C@@H]1SC(C)(C)[C@@H]2C(=O)O [oxacillin]
inactive: 1 nM 0.69% | 8.33 nM 1.54% | 100 nM 2.17% | 833.33 nM 3.32% | 10000 nM 1.32%

CCCC[C@]1(CC)CS(=O)(=O)c2cc(CNC(CC(=O)O)CC(=O)O)c(OC)cc2[C@@H](c2ccccc2)N1
inactive: 1 nM 3.94% | 8.33 nM 3.04% | 100 nM 5.12% | 833.33 nM 1.44% | 10000 nM 1.53%

CCOC(=O)c1c(C)n(C)c2ccc(O)cc12 [mecarbinate]
inactive: 1 nM -0.79% | 8.33 nM -1.26% | 100 nM -2.84% | 833.33 nM -2.4% | 10000 nM -2.61%

NC(=O)C[C@H](N)C(=O)O [L-asparagine]
inactive: 1 nM -2.05% | 8.33 nM -1.93% | 100 nM -3.65% | 833.33 nM -1.45% | 10000 nM -0.9%

COc1ccc2nc(NC(=O)Nc3ccccc3)sc2c1 [frentizole]
inactive: 1 nM -3.36% | 8.33 nM 0.96% | 100 nM -1.31% | 833.33 nM -1.35% | 10000 nM 1.78%

C#CC1(OCC(O)CN2CCN(c3cccc(C(F)(F)F)c3)CC2)CCCCC1 (stereo not given) [terciprazine]
inactive: 1 nM 0.45% | 8.33 nM -1.84% | 100 nM -0.67% | 833.33 nM 3.5% | 10000 nM -3.3%

CCCCN(CCCC)CCC(O)c1cc2c(Cl)cc(Cl)cc2c2cc(C(F)(F)F)ccc12 (stereo not given) [halofantrine]
inactive: 1 nM -1.32% | 8.33 nM 2.28% | 100 nM 3.05% | 833.33 nM -1.63% | 10000 nM -1.68%

C=C[C@]1(C)C[C@@H](OC(=O)CS[C@@H]2C[C@H]3CC[C@@H](C2)N3C)[C@]2(C)[C@H](C)CC[C@]3(CCC(=O)[C@H]32)[C@@H](C)[C@@H]1O [retapamulin]
inactive: 1 nM -0.46% | 8.33 nM 2.42% | 100 nM 1.21% | 833.33 nM 1.93% | 10000 nM -0.87%

OC[C@@H](O)[C@@H](O)[C@@H](O)CO [ribitol]
inactive: 1 nM 2.52% | 8.33 nM 3.83% | 100 nM 1.9% | 833.33 nM 3.1% | 10000 nM 1.14%
